Measurements as given in PubChem BioAssay AID602342 (Broad Institute, 2012).
In all, about 340,000 compounds went through this assay and about 1,000 (0.29%) were called active.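 How the source made its calls: active means mean replicate activation score at least 90 and every replicate individually at or above 90; inconclusive means only one of the two criteria met; inactive means neither criterion met.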 The full list was thinned out, with actives kept by preference.

Test: compounds raising miR-122 luciferase sensor output – cell-based, single point, plate reader, miR-122 inhibitor project, primary screen (AID 602342);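 further: higher luciferase means less miR-122 activity so hits act as miR-122 inhibitors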
Conditions: Huh7 miR-122 Renilla luciferase sensor, 48 h, stronger effect = higher value; at 12.5 µM unless noted

| Compound | activation (reporter increase) |
| --- | --- |
| C[C@]12CCC3C(CC[C@H]4C[C@@H](O)CC[C@]34C)C1CC[C@@H]2O (stereo not given in full) | -9.92% (inactive) |
| C[C@]12CC[C@H](O)C[C@H]1CC[C@@H]1C2CC[C@]2(C)[C@@H](C3=CC(=O)OC3)[C@@H](O)C[C@]12O (stereo not given in full) | 339% (active) |
| C[C@]12CCC3C(CC[C@H]4C[C@@H](O)CC[C@]34C)C1C[C@@H](O)[C@H]2O (stereo not given in full) | -6.69% (inactive) |
| COC(=O)[C@H]1[C@H](CO)[C@H]2Cn3c(ccc(-c4ccccc4F)c3=O)[C@@H]1N2C(=O)C1CCC1 | 3% [at 16.7 µM] (inactive) |
| COc1ccc(-n2nnnc2C(c2cccc3ccccc23)N2CCC(n3c(=O)[nH]c4ccccc43)CC2)cc1 (stereo not given) | -6.36% (inactive) |
